Assay outcomes from PubChem BioAssay.
Only some compounds are listed: those with a hit (about 10% of all), similar ones and a draw of the others.
VDR inhibitor: vitamin D3 receptor (human) inhibition | AID 504847 | VDR-SRC2-3 peptide fluorescence polarization, 2 h | actives 0.93% (n = 400,000) | Potency, µM, hits mostly inhibitors | P11473
Target sequence (P11473 whole entry, looked up): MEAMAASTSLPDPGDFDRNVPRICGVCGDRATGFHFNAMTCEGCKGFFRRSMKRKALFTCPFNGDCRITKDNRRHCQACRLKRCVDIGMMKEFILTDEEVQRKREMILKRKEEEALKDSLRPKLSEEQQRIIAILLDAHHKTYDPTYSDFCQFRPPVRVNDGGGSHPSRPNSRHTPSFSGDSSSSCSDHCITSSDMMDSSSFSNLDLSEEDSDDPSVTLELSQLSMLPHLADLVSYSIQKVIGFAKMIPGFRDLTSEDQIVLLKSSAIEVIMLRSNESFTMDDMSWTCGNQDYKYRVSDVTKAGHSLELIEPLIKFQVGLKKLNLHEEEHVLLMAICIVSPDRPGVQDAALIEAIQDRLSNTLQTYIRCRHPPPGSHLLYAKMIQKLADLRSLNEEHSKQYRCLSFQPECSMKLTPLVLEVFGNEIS
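Reagent solutions, kept cold and dark, are dispensed first; compounds are then pinned in at 23 nl, plates briefly spun, and incubated 2 h at ambient temperature. Inhibition of VDR–SRC2-3 peptide binding is read by fluorescence polarization.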
CCT chaperon mod: changes cytosolic chaperonin activity; actives 0.3% (n = 360,000); activity change, % (concentration not given with the values), hits read low; AID 651819; purified chaperonin ATPase assay, HTRF ADP detection, 30 min; in the data active = activity change below about -30%
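Nucleotide hydrolysis assay: TRiC at 20–40 nM final (set by batch activity) with 10 uM ATP, 30 min at 37 °C, in presence of 76 uM compound. Detection by competitive ADP HTRF, 30 min ambient.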
Mm-Cpn inhibitor: inhibitors of Methanococcus maripaludis chaperonin TRiC (MmCpn) | purified Mm-Cpn ATPase, ADP Transcreener TR-FRET | Potency, µM (titrated, usually from 76.9 µM), actives largely listed as inhibitors | actives 0.031% (n = 330,000) | AID 504842; also: nearly all actives have a fitted effect of over 80% in size
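Purified archaeal chaperonin (25 nM final) was preincubated with compound for 10 min at 37°C, then ATP (10 uM final) was added for 30 min at 37°C in Tris pH 7.4/KCl/MgCl2/DTT buffer. ADP was quantified by HTRF Transcreener TR-FRET.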
PLK1 PBD inh: PLK1 (human) polo-box domain binding inhibition. P53350. Plk1 PBD binding of FITC phosphopeptide, fluorescence polarization. Potency, µM, most hits filed as inhibitors. actives 2.8% (n = 360,000); also: series mostly up to about 57 µM; nearly all actives have a fitted effect of over 65% in size
G9a inh: G9a (human) methyltransferase inhibition; actives 8.8% (n = 350,000); Potency, µM (top dose mostly 102 µM), usual class: inhibitors; G9a H3K9 monomethylation, AlphaScreen, 2 h; Q96KQ7; AID 504332; also: nearly all actives have a fitted effect of over 75% in size
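G9a (20 nM) preincubated 15 min RT with compounds, then 500 nM biotinylated H3K9 peptide and 20 uM SAM added; 2 h RT reaction. Monomethyl-H3K9 product detected by AlphaScreen with anti-H3K9me1 antibody, streptavidin donor and anti-rabbit IgG acceptor beads.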
Sfp PPTase inh: inhibitors of Bacillus subtilis Sfp phosphopantetheinyl transferase; Q9F4F7; Biochemical Sfp PPTase activity, qHTS; Potency, µM, usual class: inhibitors; actives 3.5% (n = 310,000);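 also: the enzyme is Sfp with the accession as filed and its product quenches rhodamine fluorescence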
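With Hepes-Na pH 7.6 buffer containing 10 mM MgCl2, Sfp (15 nM) modified BHQ-2-YbbR (12.5 uM) using rhodamine-CoA (5 uM). Two reads 30 minutes apart at 525/598 nm yielded each well's rate.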
Large screens that a line does not name were inactive. Unless noted, calls follow the shape of the dose curve; as a rule, active = well fitted curve in the direction sought with a large enough effect; inconclusive = small, poorly fitted or top-dose-only effect, or another doubt; inactive = no such curve, though single readings can be large; an effect the other way counts as inactive or inconclusive.

COc1cc(CNn2cn[nH]c2=S)cc(Br)c1OCc1ccccc1F	G9a inh 10µM
Cc1cncn1CCc1nc2c3ccccc3nc(SCC(=O)Nc3cccc(Cl)c3)n2n1	G9a inh 14µM, Sfp PPTase inh inconclusive
CCOc1ccc(C(=O)Nc2nnc(S(=O)(=O)Nc3ccccc3)s2)cc1	none (no result: CCT chaperon mod, Mm-Cpn inhibitor, PLK1 PBD inh, Sfp PPTase inh)
CCc1ccc(NC(=O)C(Cc2ccccc2)NS(=O)(=O)c2ccc3c(c2)CCN3C(C)=O)cc1 (configuration not stated)	none (no result: CCT chaperon mod, Mm-Cpn inhibitor, PLK1 PBD inh, Sfp PPTase inh)
CC(C)OC(=O)c1cc(NC(=O)C2C3C=CC(O3)C2C(=O)O)cc(C(=O)OC(C)C)c1 (configuration not stated)	G9a inh 50µM
CCOc1ccc(-n2c(SCC(=O)N3CCC(C)CC3)nc3c([nH]c4ccccc43)c2=O)cc1	none (no result: CCT chaperon mod, Mm-Cpn inhibitor, PLK1 PBD inh, Sfp PPTase inh)
COc1cccc(-c2cc3c(=O)n(-c4ccccc4)c(=S)[nH]c3s2)c1	G9a inh inconclusive
CCOc1cc(CNc2ccc(O)cc2)cc(Br)c1OCc1ccccc1F	VDR inhibitor 79.4µM, G9a inh 11.2µM, Sfp PPTase inh 17.8µM
CC(=O)c1ccc(NC(=O)COC(=O)Cc2ccsc2)cc1	none (no result: G9a inh, Sfp PPTase inh)
O=CN1CCN(C(=S)NC(=O)c2ccc(Cl)cc2)CC1	G9a inh 44.7µM
Cc1ccc(C)c(N2CCN(c3nc4ccccc4c4nc(CCn5nc(C)cc5C)nn34)CC2)c1	none (no result: CCT chaperon mod, Mm-Cpn inhibitor, PLK1 PBD inh, Sfp PPTase inh)
O=C(O)CCNC(=O)/C(=C/C=C/c1ccccc1)NC(=O)c1ccccc1	G9a inh 40µM
CCS(=O)(=O)Nc1c(C(=O)O)[nH]c2ccccc12	G9a inh 50.1µM
O=C1CNc2cc(Cl)ccc2N1	none (no result: VDR inhibitor, Mm-Cpn inhibitor, G9a inh, Sfp PPTase inh)
COc1cccc(CNC(=O)c2sc3nc(C)cc(C)c3c2-n2cccc2)c1OC	none (no result: CCT chaperon mod, Mm-Cpn inhibitor, PLK1 PBD inh, Sfp PPTase inh)
Fc1ccc(Cc2nnc(-c3cccs3)o2)cc1	none
COc1cccc(NC(=O)C(NCC2CCCCC2)c2ccccc2)c1 (configuration not stated)	G9a inh 3.16µM, Sfp PPTase inh 50.1µM
Clc1cccc(CSc2nnc(-c3cccnc3)n2Cc2ccco2)c1	G9a inh inconclusive, Sfp PPTase inh 50.1µM
N#Cc1c(N)n(CCc2ccc(F)cc2)c2nc3ccccc3nc12	none
Nc1cc2c(cc1C(=O)c1ccccc1)OCCO2	none (no result: G9a inh)
COc1ccc(-c2nc3oc4cc(OC)ccc4c(=O)c3c(=O)n2Cc2ccco2)cc1	G9a inh 25µM, Sfp PPTase inh 25µM
CCCC(=O)Nc1cc(S(=O)(=O)N2CCOCC2)ccc1N1CCCCC1	VDR inhibitor 89µM, PLK1 PBD inh 24µM (no result: G9a inh, Sfp PPTase inh)
COc1ccc2[nH]c(=O)c(CN(CCN3CCCC3)C(=O)Nc3ccccc3Cl)cc2c1	G9a inh 50µM
Cc1ccc(C)c(NC(=O)Cn2cc(S(=O)(=O)N3CCCC3)c(S(=O)(=O)N3CCCC3)c2)c1	none (no result: CCT chaperon mod, Mm-Cpn inhibitor, PLK1 PBD inh, Sfp PPTase inh)
CN(C)C(=O)c1sccc1Oc1ccc(F)cc1[N+](=O)[O-]	PLK1 PBD inh 24µM
CCN(CC)C(=O)[C@@]1(c2ccccc2)C[C@@H]1CN	none (no result: CCT chaperon mod, Mm-Cpn inhibitor, PLK1 PBD inh)
COc1ccc(NC(=O)CSc2nc3ccccc3c(=O)n2CCNC(C)=O)c(OC)c1	Sfp PPTase inh 25µM
CCCOc1cccc(C(=O)N/N=C/c2coc3ccccc3c2=O)c1	VDR inhibitor inconclusive, CCT chaperon mod -37, PLK1 PBD inh inconclusive (no result: G9a inh)
CSc1ccc(S(=O)(=O)Nc2ccc(F)cc2)cc1	none
O=C(NCc1cccnc1)c1ccc(-c2ccccc2[N+](=O)[O-])o1	none
O=c1cc(CN2CCOCC2)c2ccc(O)c(O)c2o1	G9a inh 7.9µM, Sfp PPTase inh 45µM
COC(=O)c1cc2c(cc1N)OCCO2	G9a inh 56µM, Sfp PPTase inh inconclusive
